# In the antibiotic and cytotoxicity screens of Wong et al. (2023):
# The campaign covered roughly 39,000 compounds. About 1,500 (3.8%) were called active. Only a selection was taken, and actives are over-represented in it overall.
# System: HSkMC (human skeletal muscle cells)
# Assay: cytotoxicity call (relative viability < 0.9)
# Conditions: 10 µM
row,SMILES,cytotoxicity call
1,C=CCNC(=O)[C@H]1[C@@H]2C(=O)O[C@@H](c3ccccc3)[C@@H](c3ccccc3)N2[C@@H](c2ccc(OCCO)cc2)[C@]12C(=O)Nc1ccc(C#CC3=CCCCC3)cc12,inactive
2,C[C@H](CO)N1C[C@H](C)[C@H](CN(C)CC2CCCCC2)OCCCC[C@H](C)Oc2ccc(NC(=O)Nc3ccccc3)cc2C1=O,active
3,COC1=C2C[C@@H](C)C[C@H](OC)[C@H](O)[C@@H](C)/C=C(\C)[C@H](OC(N)=O)[C@@H](OC)/C=C/C=C(\C)C(=O)NC(=CC1=O)C2=O,active
4,C[C@H]1CN([C@@H](C)CO)C(=O)c2cc(C#Cc3ccccn3)cnc2O[C@@H]1CN(C)C(=O)c1cnccn1,inactive
5,Cn1cnc(S(=O)(=O)N2C[C@@H](O)COC[C@@H]3O[C@H](CC(=O)N4CCN(c5ccccc5)CC4)CC[C@H]32)c1,inactive
6,COc1cccc(OCc2ccc(Cn3nc(NC(=O)NCc4ccc(F)cc4)c4ccccc43)cc2)c1,inactive
7,C[C@@H]1CN([C@H](C)CO)C(=O)c2cc(NC(=O)Nc3ccc(C(F)(F)F)cc3)ccc2O[C@H]1CN(C)CC1CCCCC1,inactive
8,C[C@@H]1CCCCO[C@@H](CN(C)CC2CCCCC2)[C@H](C)CN([C@H](C)CO)C(=O)c2cc(NC(=O)Nc3ccc(C(F)(F)F)cc3)ccc2O1,active
9,C[C@@H]1CN([C@H](C)CO)C(=O)c2c(c3ccccc3n2C)-c2ccccc2CO[C@H]1CN(C)S(=O)(=O)c1ccc(C(F)(F)F)cc1,active
10,C[C@@H]1CN([C@H](C)CO)C(=O)c2cccc(NC(=O)Nc3ccccc3)c2O[C@@H]1CN(C)Cc1ccc(C(F)(F)F)cc1,inactive
11,C[C@H](CO)N1C[C@H](C)[C@@H](CN(C)C)OCCCC[C@H](C)Oc2ccc(NC(=O)Nc3cccc4ccccc34)cc2C1=O,inactive
12,C[C@H](CO)N1C[C@H](C)[C@H](CN(C)Cc2ccc(Cl)c(Cl)c2)OCCCC[C@H](C)Oc2ccc(NC(=O)NC3CCCCC3)cc2C1=O,inactive
13,C[C@H](CO)N1C[C@H](C)[C@@H](CN(C)C(=O)Nc2ccc(F)cc2)Oc2ccc(NC(=O)Nc3cccc4ccccc34)cc2CC1=O,inactive
14,C[C@@H]1CN([C@H](C)CO)C(=O)Cc2cc(NS(=O)(=O)c3ccccc3)ccc2O[C@H]1CN(C)Cc1ccc(Oc2ccccc2)cc1,inactive
15,C[C@@H]1CN([C@@H](C)CO)C(=O)c2cc(NC(=O)Nc3cccc4ccccc34)ccc2O[C@H]1CN(C)Cc1ccc(-c2ccccc2)cc1,inactive
16,COc1ccc(NC(=O)N(C)C[C@@H]2OCCCC[C@@H](C)Oc3ccc(NS(=O)(=O)c4ccccc4)cc3C(=O)N([C@@H](C)CO)C[C@H]2C)cc1,inactive
17,C[C@H](O)C1=C[C@]2(CC[C@@H]3C(C(=O)O)=CO[C@@H](O[C@@H]4O[C@H](CO)[C@@H](O)[C@H](O)[C@H]4O)[C@@H]32)OC1=O,inactive
18,COC(=O)[C@@H]1OC(=O)[C@H]2O[C@@]23[C@]2(C)[C@@H](O)C[C@H]4C(C)(C)[C@H](OC(C)=O)C[C@H](OC(C)=O)[C@]4(C)[C@@H]2CC[C@@]13C,inactive
19,Cc1ncc([N+](=O)[O-])n1C,inactive
20,C[C@@H](NC(=O)C[C@@H]1CC[C@H](NC(=O)CN2CCOCC2)[C@H](CO)O1)c1ccccc1,inactive
21,CC(C)NC(=O)Nc1ccc2c(c1)C(=O)N([C@@H](C)CO)C[C@@H](C)[C@@H](CN(C)S(=O)(=O)c1ccc(F)cc1)O2,inactive
22,CC1CCC2(C(=O)O)CCC3(C)C(=CCC4C5(C)CCC(O)C(C)(C)C5CCC43C)C2C1C (centres undefined),active
23,C[C@@H]1CCCCO[C@@H](CN(C)C(=O)NC2CCCCC2)[C@@H](C)CN([C@H](C)CO)C(=O)c2cc(NC(=O)CCCCCC(=O)Nc3ccccc3N)ccc2O1,inactive
24,C=CCOC(=O)[C@@H]1[C@@H]2C=C[C@]3(O2)[C@H](C(=O)N(CC=C)Cc2ccccc2)N(c2cccc(Cl)c2CO)C(=O)[C@@H]13,inactive
25,C[C@@H]1CCCCO[C@@H](CN(C)CC2CCCCC2)[C@@H](C)CN([C@@H](C)CO)C(=O)c2cc(NC(=O)Nc3cccc4ccccc34)ccc2O1,active

row,SMILES,cytotoxicity call
1,C[C@@H]1O[C@@H](O[C@H]2[C@H](O[C@H]3[C@H](O)[C@@H](O[C@@H]4O[C@H](CO)[C@@H](O[C@@H]5O[C@H](CO)[C@H](O)[C@H]5O)[C@H](O)[C@H]4O)[C@H](O[C@H]4CC[C@]5(C)[C@H]6CC[C@]78OC[C@@]9(CCC(C)(C)C[C@@H]97)[C@H](O)C[C@@]8(C)[C@]6(C)CC[C@H]5C4(C)C)O[C@@H]3C(=O)O)O[C@H](CO)[C@H](O)[C@@H]2O)[C@H](O)[C@H](O)[C@H]1O,inactive
2,CO[C@H]1C[C@H](O[C@@H]2/C(C)=C/C[C@@H]3C[C@@H](C[C@]4(CC[C@H](C)[C@@H](C5CCCCC5)O4)O3)OC(=O)[C@@H]3C=C(C)/C(=N/O)[C@H]4OC/C(=C\C=C\[C@@H]2C)[C@]43O)O[C@@H](C)[C@@H]1O,active
3,COc1ccc(-c2oc3cc(O[C@@H]4O[C@@H](C)[C@H](O)[C@@H](O)[C@H]4O)cc(O)c3c(=O)c2O[C@@H]2O[C@H](CO)[C@@H](O)[C@H](O)[C@H]2O)cc1,inactive
4,COc1ccc(NC(=O)Nc2cccc3c2O[C@@H](CN(C)C(=O)Nc2cccc4ccccc24)[C@@H](C)CN([C@@H](C)CO)C3=O)cc1,inactive
5,C[C@@H]1CN([C@H](C)CO)C(=O)c2cc(N(C)C)ccc2O[C@@H](C)CCCCO[C@H]1CN(C)C(=O)Nc1cccc2ccccc12,inactive
6,C/C=C1\[C@@H](O[C@H]2O[C@@H](CO)[C@@H](O)[C@@H](O)[C@@H]2O)OC=C(C(=O)OC)[C@H]1CC(=O)OC[C@H]1[C@H](C)[C@H](OC(=O)C[C@@H]2C(C(=O)OC)=CO[C@H](O[C@H]3O[C@@H](CO)[C@@H](O)[C@@H](O)[C@@H]3O)/C2=C\C)C[C@@H]1[C@H](CO)COC(=O)C[C@@H]1C(C(=O)OC)=CO[C@@H](O[C@H]2O[C@@H](CO)[C@@H](O)[C@@H](O)[C@@H]2O)/C1=C\C,inactive
7,C[C@@H]1CCCCO[C@H](CN(C)CC2CCCCC2)[C@@H](C)CN([C@H](C)CO)C(=O)c2cc(NC(=O)Nc3ccccc3)ccc2O1,inactive
8,C[C@H](CO)N1C[C@H](C)[C@@H](CN(C)S(=O)(=O)c2cn(C)cn2)Oc2ccc(NC(=O)C3CCCCC3)cc2CC1=O,inactive
9,CC(=O)OC1CCC2(C)C(CCC3C2CC(=O)C2(C)C3CC3OC4(CCC(C)CO4)C(C)C32)C1 (centres undefined),inactive
10,C[C@@H]1CCCCO[C@H](CN(C)Cc2ccc(C(F)(F)F)cc2)[C@H](C)CN([C@@H](C)CO)C(=O)c2cc(NS(=O)(=O)c3ccc(F)cc3)ccc2O1,active
11,CCC1(O)C(=O)OCc2c1cc1n(c2=O)Cc2cc3c(CN(C)C)c(O)ccc3nc2-1.Cl (centres undefined),inactive
12,C[C@@H]1CN([C@@H](C)CO)C(=O)Cc2cc(NC(=O)CCCCCC(=O)Nc3ccccc3N)ccc2O[C@H]1CN(C)Cc1ccccc1,inactive
13,C[C@@H]1CN([C@H](C)CO)C(=O)c2cccc(NC(=O)c3ccc(-c4nccs4)cc3)c2O[C@H]1CN(C)C(=O)Nc1ccccc1,inactive
14,C[C@@H]1CN([C@@H](C)CO)C(=O)c2cccc(NC(=O)Nc3ccc(C(F)(F)F)cc3)c2O[C@H]1CN(C)Cc1ccc(Cl)c(Cl)c1,active
15,C[C@H](CO)N1C[C@H](C)[C@H](CN(C)S(C)(=O)=O)Oc2ccc(NS(=O)(=O)c3ccc(F)cc3)cc2CC1=O,inactive
16,CCCC(=O)Nc1ccc2c(c1)OC[C@@H](C)N(C(=O)CN1CCOCC1)C[C@@H](C)[C@H](OC)CN(C)C2=O,inactive
17,CCCC(=O)Nc1nc2[nH]c(C)cc(=O)n2n1,inactive
18,C[C@H]1CCCCO[C@H](CN(C)C(=O)NC2CCCCC2)[C@@H](C)CN([C@@H](C)CO)C(=O)c2cc(NS(=O)(=O)c3cccs3)ccc2O1,inactive
19,C[C@H](CO)N1C[C@H](C)[C@@H](CN(C)Cc2ccccc2C(F)(F)F)OCc2ccccc2-c2ccccc2C1=O,inactive
20,COC1=C(OC)C(=O)C(C/C=C(\C)CC/C=C(\C)CC/C=C(\C)CC/C=C(/C)CC/C=C(\C)CC/C=C(\C)CC/C=C(\C)CC/C=C(\C)CC/C=C(\C)CCC=C(C)C)=C(C)C1=O,inactive
21,C[C@@H]1CN([C@H](C)CO)C(=O)c2cccc(NC(=O)Nc3ccc(C(F)(F)F)cc3)c2O[C@H]1CN(C)Cc1ccc(-c2ccccc2)cc1,inactive
22,CO[C@H](C(=O)N(C)C[C@@H]1OCc2ccccc2-c2c(n(C)c3ccccc23)C(=O)N([C@@H](C)CO)C[C@@H]1C)c1ccccc1,inactive
23,C[C@H](CO)N1C[C@H](C)[C@H](CN(C)S(=O)(=O)c2ccc(Cl)cc2)Oc2c(NC(=O)c3ccc(-c4nccs4)cc3)cccc2C1=O,inactive
24,COc1ccc(S(=O)(=O)Nc2ccc3c(c2)C(=O)N([C@@H](C)CO)C[C@H](C)[C@H](CN(C)C(=O)c2ccccc2)OCCCC[C@@H](C)O3)cc1,inactive
